The panel holds about 83,000 compounds, 20% with a hit somewhere; the sample as a whole holds those more often.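 Plates (96-well) were seeded with cells, treated with compound at one concentration, and incubated for 48 hours before percent growth was determined.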 Unmarked numbers belong to inactive results. The source made the active and inactive calls. Rule for the calls: active = growth percent below 10; inactive = the rest.
What was measured:
Assay in all cases: NCI-60 one-dose screen, 48 h (100 = growth as untreated, 0 = no growth, -100 = all killed)
Details in all cases: 10 µM unless noted
DU-145 prostate = test system: DU-145 prostate
K-562 leukemia = test system: K-562 leukemia
MALME-3M melanoma = test system: MALME-3M melanoma
MDA-MB-231 breast = test system: MDA-MB-231 breast
RXF 393 renal = test system: RXF 393 renal
SF-268 CNS = test system: SF-268 CNS
SF-295 CNS = test system: SF-295 CNS
SF-539 CNS = test system: SF-539 CNS
UACC-257 melanoma = test system: UACC-257 melanoma
M14 melanoma = test system: M14 melanoma
HCT-15 colon = test system: HCT-15 colon
HT29 colon = test system: HT29 colon
SNB-75 CNS = test system: SNB-75 CNS
SNB-19 CNS = test system: SNB-19 CNS
U251 CNS = test system: U251 CNS
PC-3 prostate = test system: PC-3 prostate
SK-MEL-5 melanoma = test system: SK-MEL-5 melanoma
UACC-62 melanoma = test system: UACC-62 melanoma
LOX IMVI melanoma = test system: LOX IMVI melanoma
SK-MEL-28 melanoma = test system: SK-MEL-28 melanoma

Structure (SMILES)	growth (DU-145 prostate)	growth (K-562 leukemia)	growth (MALME-3M melanoma)	growth (MDA-MB-231 breast)	growth (RXF 393 renal)	growth (SF-268 CNS)	growth (SF-295 CNS)	growth (SF-539 CNS)	growth (UACC-257 melanoma)	growth (M14 melanoma)	growth (HCT-15 colon)	growth (HT29 colon)	growth (SNB-75 CNS)	growth (SNB-19 CNS)	growth (U251 CNS)	growth (PC-3 prostate)	growth (SK-MEL-5 melanoma)	growth (UACC-62 melanoma)	growth (LOX IMVI melanoma)	growth (SK-MEL-28 melanoma)
O=S(=O)(Cc1ccccc1)c1nc2ccccc2s1	86.7%	13.5%	73.6%	85.1%	109%	79%	109%	92%	78.7%	18.3%	33.3%	25.6%	90%	97.1%	92.1%	79.5%	67.4%	71.1%	10.8%	93.8%
CC(C)N(CCOC(=O)Nc1ccccc1Cl)C(C)C	105%	104%	104%	106%	108%	101%	104%	104%	99.1%	99.5%	108%	97.1%	107%	98.6%	98.8%	74%	97.5%	96.4%	101%	110%
COc1cccc(CCC2CCCN(c3cc(C)nc(N)n3)C2)c1 (centres undefined)	25.9%	10.9%	55.2%	22.7%	22.3%	42.6%	14.7%	10.1%	44.5%	6.51% (active)	21.9%	4.64% (active)	25.9%	23.8%	15%	20.2%	18.2%	29.3%	17%	50.2%
COc1ccc(-c2cncnc2N)cc1OC	114%	103%	111%	112%	112%	103%	97.5%	107%	111%	103%	103%	111%	88.3%	108%	97.7%	90.6%	106%	112%	98.6%	106%
N=C(N)c1ccc(-c2ccc(-c3ccc(Cl)c(Cl)c3)o2)nc1	-18.5% (active)	-1.03% (active)	105%	-47% (active)	86%	98.5%	-70.1% (active)	38.8%	107%	-51.8% (active)	17.2%	-39.8% (active)	97.8%	6.96% (active)	-57.1% (active)	64.5%	92.4%	103%	-74.7% (active)	99.6%
CCCNCC(=O)Nc1ccc(C(=O)OC(C)(C)CC)cc1	101%	101%	90.9%	102%	116%	99%	103%	108%	105%	96.8%	106%	79.4%	104%	99.7%	100%	75.8%	98.2%	96.3%	100%	112%
Cc1cc(NS(=O)(=O)c2ccccc2)c(OS(=O)(=O)c2ccccc2)cc1C	120%	88.8%	113%	101%	111%	105%	113%	98.5%	109%	96.8%	102%	111%	89.5%	98.1%	99.8%	89.7%	102%	94%	99.3%	112%
CCCCCOC(=O)c1cccc(NC(=O)CN(CC)CC)c1	104%	103%	94.8%	117%	106%	104%	96.1%	98.6%	105%	86.9%	107%	79.6%	103%	106%	103%	77.1%	105%	103%	101%	108%
N#Cc1c(N)n2c(nc1=Nc1ccc(Cl)cc1)sc1cc(Cl)ccc12	97.7%	92.1%	85.4%	67.1%	65.1%	56.4%	-2.32% (active)	103%	54.4%	62.2%	96.2%	33.4%	21.1%	75.5%	71%	62.5%	61.1%	63.4%	79.7%	57.6%
CCN(CC)CCOC(=O)Nc1ccccc1Cl	107%	94.8%	95.7%	115%	117%	102%	104%	102%	105%	86.1%	102%	80.4%	108%	99.4%	99.3%	71.7%	105%	99.2%	101%	108%
N#Cc1c(NC(=O)c2ccccc2I)sc2c1CCCC2	62.9%	14.8%	60.9%	54.7%	-10.4% (active)	58.1%	21.1%	22.9%	60.7%	16.3%	21.5%	17.4%	16.7%	39.2%	29.7%	47.1%	19.2%	38%	36.8%	64.1%
Cn1cc(Nc2nccc(-c3ccc(N4CCCC4)c(C#N)c3)n2)cn1	55.7%	9.73% (active)	54.4%	63.9%	43.9%	45.9%	71.3%	43.8%	69.6%	17.2%	21.3%	20.3%	24.5%	62.3%	35.8%	43%	38.8%	28.8%	32.6%	64%
CCc1nc2ccccc2[nH]1	125%	102%	122%	103%	113%	103%	119%	104%	102%	99.8%	108%	108%	91.1%	98.3%	106%	101%	110%	98.9%	107%	105%
Clc1ccc2[nH]c3c(NCCCN4CCOCC4)ncnc3c2c1	87.3%	31.6%	93.9%	56.7%	70.5%	99.6%	64.7%	95.4%	98.2%	73.8%	84.1%	18.6%	85%	92.9%	69.6%	75.6%	67%	80.1%	64.5%	91.2%
COc1cc(-c2ccc(-c3ccc(C(=N)N)nc3)s2)cc(OC)c1OC	49.9%	5.58% (active)	24.7%	44.2%	77.1%	86.1%	40.1%	1.84% (active)	92.9%	43.1%	21.4%	14.2%	68.5%	65.2%	28.9%	54.7%	37.6%	59.5%	-14.3% (active)	59.3%
CNC(=O)c1cc(Oc2ccc3nc(Nc4cc(Cl)cc(Cl)c4)ccc3c2)ccn1	78%	19.1%	64.7%	34.6%	92.4%	59.8%	47.1%	75.3%	53.2%	38.5%	41.4%	15.3%	70.2%	75.2%	58.2%	40.3%	51.8%	44.7%	45.9%	61.4%
COc1ccc(/C=C2\C=C(c3ccccc3)N(CCc3ccccc3)C2=O)cc1OC	69%	47.6%	39.3%	29.6%	-3.29% (active)	55.2%	26.8%	42.1%	69.3%	51.5%	60.9%	38.6%	-7.78% (active)	43.3%	15.9%	54.4%	38.5%	54.5%	2.28% (active)	76.7%
COc1ccc(-c2cc(-c3cc(OC)ccc3OC)[nH]c(=O)c2C#N)cc1	74.2%	25.4%	52.4%	55.4%	71.1%	60.3%	31%	50.3%	59.3%	29.1%	62.8%	38.1%	56.4%	68.1%	39.5%	72.6%	40.1%	47.7%	44.6%	74.8%
CCN(CC)CC(=O)Nc1cccc(C(=O)OC(C)C)c1	109%	102%	99.5%	112%	112%	105%	95%	100%	106%	79.6%	93.9%	81.5%	107%	106%	100%	80.8%	107%	102%	96.2%	102%
COc1cccc(-c2nc3sccn3c2-c2ccnc(NCCNS(=O)(=O)c3c(Cl)cccc3Cl)c2)c1	63%	29.3%	77.8%	76.7%	69.9%	26.1%	60.7%	85.9%	85.1%	57.7%	47.3%	47.3%	42.8%	77%	70.1%	41.2%	26%	28.6%	58.6%	90.4%
Cc1ccc2c(n1)C(=O)C(Oc1ccc(F)cc1)=CC2=O	114%	20%	93.9%	105%	107%	90.8%	101%	95.9%	95.5%	103%	81.8%	108%	83%	110%	95.3%	98.9%	91.4%	99.7%	88.5%	113%
NC(N)=N/N=C(/c1ccccc1)c1ccccc1F	15%	4% (active)	35.7%	22.1%	43%	51.8%	11.8%	2.84% (active)	68.1%	-45.4% (active)	22%	8.59% (active)	7.44% (active)	30.9%	24.2%	14.1%	15.8%	20.2%	46.3%	63.4%
O=C(NCCOCCOCCNc1cccc2c1C(=O)N(C1CCCNC1=O)C2=O)c1cc2c(o1)C(=O)c1ccccc1C2=O (centres undefined)	-90.8% (active)	9.04% (active)	-94.9% (active)	-2.54% (active)	-35.4% (active)	-9.46% (active)	-91.9% (active)	-86.2% (active)	-84.1% (active)	-52.7% (active)	-65.3% (active)	2.43% (active)	-98.3% (active)	3.8% (active)	-36.4% (active)	4.67% (active)	-98.7% (active)	-81.7% (active)	-59% (active)	-28.6% (active)
CCN(CC)CCCC(C)NCc1ccccc1 (centres undefined)	97.8%	118%	91.1%	105%	135%	100%	101%	102%	102%	91.4%	101%	83.4%	99.8%	101%	99.2%	91.2%	108%	97.5%	100%	102%
O=C1NCC(=O)N(Cc2ccco2)[C@H]1Cc1ccccc1	110%	107%	110%	89.1%	117%	102%	96.5%	97.9%	86.9%	98.2%	98.4%	103%	94.5%	94.5%	88.6%	91%	102%	96.6%	95.6%	107%
CCO/C=N/C1=C(C#N)C(c2ccc(OC)cc2)c2c(c3ccccc3n(C)c2=O)O1 (centres undefined)	106%	102%	96.5%	101%	104%	99.2%	101%	98.6%	102%	103%	103%	104%	78.1%	101%	103%	98.4%	102%	98.7%	99.1%	110%
COc1ccc2c(c1)/C(=C\c1sc(=S)[nH]c1O)C(C(=O)O)=N2	99.2%	92.6%	94.7%	94.8%	95.2%	92.3%	103%	99.4%	96.7%	97%	100%	104%	84.6%	100%	98.3%	99.4%	101%	91.4%	–	111%
CN1C[C@@H](c2ccc(Cl)cc2)[C@]2(NC(=S)N(c3ccccc3)C2=O)[C@@]12C(=O)NC1C=CC(Br)=C[C@H]12 (some centres undefined)	85%	34.8%	108%	60.8%	68.4%	58.1%	80.6%	84.8%	71.4%	39.4%	73.5%	61.5%	69.6%	86.2%	72.5%	28.1%	64%	74.3%	75.5%	95.4%
CCCN1CCN(c2ccc3nc(-c4ccc5nc(-c6ccc(OCC)c(OCC)c6)[nH]c5c4)[nH]c3c2)CC1	-64.1% (active)	-5.53% (active)	-82.4% (active)	-80.2% (active)	-92.3% (active)	15.8%	-63.2% (active)	-87.9% (active)	-29.7% (active)	-65.7% (active)	5.97% (active)	-31.3% (active)	-77.9% (active)	-39.7% (active)	-71.9% (active)	-40.6% (active)	-93.9% (active)	-85% (active)	-84.3% (active)	-86.6% (active)

From PubChem BioAssay (NCI)
